Test results taken from PubChem BioAssay (Tox21).
Several values for one entry are separate records, joined by “and”; a condition that tells them apart may be missing. Identical values can stand only once. Inconclusive results are not listed. A call without a number means that no potency is given here. The source holds several records for some structures; these can differ, active in one and inactive in another. Activity calls are given as the source filed them. Unless noted, calls follow the shape of the dose curve; as a rule, active = well fitted curve in the direction sought with a large enough effect in the repeat runs; inconclusive = weak or mixed curves; inactive = no such curve, though single readings can be large; an effect the other way counts as inactive or inconclusive.

Key:
[1] = qHTS assay to identify small molecule antagonists of the retinoid acid receptor (RAR) signaling pathway - cell viability counter screen (AID 1159551); also: nearly all actives have a fitted effect of over 35% in size; also: potency is read from the fitted curve at half-maximal effect
Summary of the method: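 Measured by luminescent ATP detection, viability reflects C3RL4 cells treated 6 h at 37 C with test chemicals in the presence of 1 uM (final) retinol.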

[2] = qHTS assay to identify small molecule antagonists of the retinoic acid receptor (RAR) signaling pathway (AID 1159552; also: nearly all actives have a fitted effect of over 50% in size; also: potency is read from the fitted curve at half-maximal effect)
Summary of the method: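 Overnight-plated C3RL4 reporter cells get compound, then retinol to 1 uM final; plates sit 6 hr at 37 C, 5% CO2. A luciferase reagent is added and light output recorded after 30 min at room temperature.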

[3] = qHTS assay to identify small molecule agonists of the retinoic acid receptor (RAR) signaling pathway (AID 1159553); also: potency is read from the fitted curve at half-maximal effect
Summary of the method: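 6 hr compound exposure (DMSO vehicle) of overnight-plated C3RL4 RARE-luc cells at 37 C; luminescence quantified after 30 min RT with luciferase reagent.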

[4] = qHTS assay to identify small molecule antagonists of the estrogen related receptor (ERR) signaling pathway from Tox21 library - cell viability counter screen (AID 1224834); also: nearly all actives have a fitted effect of over 30% in size; also: potency is read from the fitted curve at half-maximal effect
Summary of the method: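 Seeded ERR cells were rested 6 h at 37 C/5% CO2 before compounds, positive and negative controls or DMSO were added. Incubation continued for 17.5 h, and viability was then quantified by CellTiter-Fluor fluorescence.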

[5] = target: Luciferin 4-monooxygenase (Photinus pyralis) (UniProt P08659); assay: qHTS assay to identify small molecule inhibitors of firefly luciferase (AID 1224835); also: nearly all actives have a fitted effect of over 25% in size; also: potency is read from the fitted curve at half-maximal effect
Summary of the method: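 Inhibition of purified Photinus luciferase is measured by luminescence. Substrate levels (D-luciferin, ATP) sit at their KM values. Each compound is tested in a concentration series.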

[6] = qHTS assay to identify small molecule agonists of the constitutive androstane receptor (CAR) signaling pathway - cell viability counter screen (AID 1224836); also: nearly all actives have a fitted effect of over 45% in size; also: potency is read from the fitted curve at half-maximal effect
Summary of the method: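 Fluorescence from CellTiter-Fluor indicates live cells after 23 h exposure. The human hepatoma line expresses hCAR and a CYP2B6-2.2kb reporter. Incubation medium contains 0.75 uM PK11195 (final).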

[7] = qHTS assay to identify small molecule antagonists of the constitutive androstane receptor (CAR) signaling pathway - cell viability counter screen (AID 1224837); also: nearly all actives have a fitted effect of over 45% in size; also: potency is read from the fitted curve at half-maximal effect
Summary of the method: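 To flag cytotoxic false antagonists, HepG2 hCAR/CYP2B6-2.2kb cells were treated 23 hr with 15-concentration compound series and 50 nM CITCO at 37 C/5% CO2; CellTiter-Fluor fluorescence was the measured end point.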

[8] = target: Nuclear receptor subfamily 1 group I member 3 (Homo sapiens) (UniProt Q14994); assay: qHTS assay to identify small molecule antagonists of the constitutive androstane receptor (CAR) signaling pathway (AID 1224838);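 also: HepG2 cells stably expressing hCAR with CYP2B6 luciferase reporter stimulated by CITCO; nearly all actives have a fitted effect of over 40% in size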; also: potency is read from the fitted curve at half-maximal effect
Summary of the method: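 Human hepatoma HepG2 cells expressing hCAR and a CYP2B6 promoter (2.2 kb) luciferase construct; compound titration (15 points) with 50 nM CITCO final, 24 h at 37 C/5% CO2; luminescence via ONE-Glo after 30 min at room temperature.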

[9] = qHTS assay to identify small molecule antagonists of the estrogen related receptor signaling pathway with the pleiotropic PPARgamma coactivator (PGC) from Tox21 10K library (AID 1224841; call rule not given here; also: actives are mostly falling curves and most rising ones were filed inactive; nearly all actives have a fitted effect of over 50% in size; also: potency is read from the fitted curve at half-maximal effect)
Summary of the method: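 Test chemicals dissolved in DMSO were applied to pre-incubated (6 h) PGC/ERR cells at 2,000 cells/well for an 18 h, 37 C treatment; reporter luminescence was then read using One-Glo.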

[10] = qHTS assay to identify small molecule agonists of the estrogen related receptor signaling pathway with the pleiotropic PPARgamma coactivator (PGC) from Tox21 10K library (AID 1224842); also: nearly all actives have a fitted effect of over 15% in size; also: potency is read from the fitted curve at half-maximal effect
Summary of the method: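 Luminescence from One-Glo (30 min, room temperature) measured after PGC/ERR cells had 18 h at 37 C with pinned compound (23 nL in DMSO). Cells had been seeded at 2,000 per well and pre-incubated 6 h.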

[11] = target: Retinoic acid receptor RXR-alpha (Homo sapiens) (UniProt P19793); assay: qHTS assay to identify small molecule agonists of the RXR signaling pathway (AID 1159527; calls by dose curve; also: nearly all actives have a fitted effect of over 35% in size)
Summary of the method: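 Reporter activation is measured as beta-lactamase activity via FRET substrate cleavage (emission 460/530 nm) in HEK 293T cells expressing an RXR-alpha-driven bla construct, following 16 hr compound exposure at 37 C.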

[12] = qHTS assay to identify small molecule antagonists of the estrogen related receptor (ERR) signaling pathway - cell viability counter screen (AID 1224818); also: series mostly up to about 46 µM
Summary of the method: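 Compounds dissolved in DMSO were applied to ERR cells seeded at 2,000 per well 6 h earlier. Cell viability followed 17.5 h later via 30-min CellTiter-Fluor fluorescence.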

[13] = qHTS assay to identify small molecule antagonists of the estrogen related receptor signaling pathway with the pleiotropic PPARgamma coactivator (PGC) cell viability counter screen (AID 1224822; also: series mostly up to about 46 µM)
Summary of the method: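 Counter screen for cell viability: PGC/ERR cells, 6 h pre-incubation after plating, 17.5 h compound exposure at 37 C, fluorescence from CellTiter-Fluor after 30 min.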

[14] = qHTS assay to identify small molecule antagonists of the estrogen related receptor signaling pathway with the pleiotropic PPARgamma coactivator (PGC) from Tox21 10K library - cell viability counter screen (AID 1224840; active = well fitted cell-killing curve with a large enough effect in the repeat runs, not every such curve was filed as active; also: nearly all actives have a fitted effect of over 40% in size; also: potency is read from the fitted curve at half-maximal effect)
Summary of the method: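 Seeded PGC/ERR cells (2,000/well, 6 h, 37 C/5% CO2) get compound by pin tool; 17.5 h incubation at 37 C; CellTiter-Fluor added, 30 min, fluorescence measured.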

[15] = qHTS assay to identify small molecule agonists of the RXR signaling pathway - cell viability counter screen (AID 1159529); also: nearly all actives have a fitted effect of over 50% in size; also: potency is read from the fitted curve at half-maximal effect
Summary of the method: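 Tox21 10K compounds were tested for cytotoxicity against GeneBLAzer RXR-alpha HEK 293T cells grown in 2% charcoal-stripped FBS. Exposure lasted 16 hr at 37 C, 5% CO2; viability read by CellTiter-Glo luminescence.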

[16] = target: Nuclear receptor subfamily 1 group I member 3 (Homo sapiens) (UniProt Q14994); assay: qHTS assay to identify small molecule agonists of the constitutive androstane receptor (CAR) signaling pathway (AID 1224839); also: nearly all actives have a fitted effect of over 15% in size; also: potency is read from the fitted curve at half-maximal effect
Summary of the method: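 Stable hCAR/CYP2B6-2.2kb HepG2 line in DMEM with 10% FBS; compounds (15 concentrations) and 0.75 uM PK11195 final, 24 h at 37 C/5% CO2, then ONE-Glo luminescence after 30 min.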

[17] = qHTS assay to identify small molecule antagonists of the estrogen related receptor (ERR) signaling pathway (AID 1224819;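 also: luminescence from an ERR-driven luciferase reporter measured with One-Glo reagent; series mostly up to about 46 µM; nearly all actives have a fitted effect of over 50% in size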)
Summary of the method: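 Compounds dissolved in DMSO were pin-transferred onto ERR cells that had been plated 6 h earlier, and cells were then incubated 18 h at 37 C; signal was luciferase luminescence via One-Glo.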

[18] = qHTS assay to identify small molecule agonists of the estrogen related receptor (ERR) signaling pathway (AID 1224820)
Summary of the method: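 An ERR cell line provided by NTP was seeded at 2,000 cells per well and allowed to settle for 6 h before compounds in DMSO were added. After 18 h at 37 C, luciferase activity was measured by One-Glo luminescence.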

[19] = test system: estrogen-related receptor alpha (ERRalpha) with PGC-1alpha coactivator, human; assay: qHTS assay to identify small molecule antagonists of the estrogen related receptor signaling pathway with the pleiotropic PPARgamma coactivator (PGC) (AID 1224821; calls by dose curve)
Summary of the method: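 A PGC/ERR cell line supplied by NTP is seeded, allowed 6 h at 37 C, and treated with test compounds in DMSO for 18 h. Signal is then measured as luciferase luminescence using One-Glo.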

[20] = qHTS assay to identify small molecule agonists of the estrogen related receptor signaling pathway with the pleiotropic PPARgamma coactivator (PGC) (AID 1224823)
Summary of the method: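 Compounds dissolved in DMSO are added by pin tool to PGC/ERR cells that have settled for 6 h, and incubation continues 18 h at 37 C. Reporter output is measured as One-Glo luminescence.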

Chain of Luciferin 4-monooxygenase (Photinus pyralis) (P08659 whole entry, looked up): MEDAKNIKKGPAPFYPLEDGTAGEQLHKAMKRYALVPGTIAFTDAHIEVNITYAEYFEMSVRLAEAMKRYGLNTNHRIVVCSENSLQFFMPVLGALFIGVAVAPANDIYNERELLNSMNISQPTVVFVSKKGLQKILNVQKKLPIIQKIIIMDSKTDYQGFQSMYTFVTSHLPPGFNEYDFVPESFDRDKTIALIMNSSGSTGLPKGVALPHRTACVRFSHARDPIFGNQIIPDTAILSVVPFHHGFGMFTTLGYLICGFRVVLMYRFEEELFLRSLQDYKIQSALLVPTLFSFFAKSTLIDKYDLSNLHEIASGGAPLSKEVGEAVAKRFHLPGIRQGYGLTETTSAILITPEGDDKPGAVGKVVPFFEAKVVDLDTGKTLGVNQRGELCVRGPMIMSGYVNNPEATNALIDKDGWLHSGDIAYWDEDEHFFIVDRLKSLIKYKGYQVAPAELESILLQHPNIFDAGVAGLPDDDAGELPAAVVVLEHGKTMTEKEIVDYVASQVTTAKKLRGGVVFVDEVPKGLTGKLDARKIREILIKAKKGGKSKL
Chain of Nuclear receptor subfamily 1 group I member 3 (Homo sapiens) (Q14994 whole entry, looked up): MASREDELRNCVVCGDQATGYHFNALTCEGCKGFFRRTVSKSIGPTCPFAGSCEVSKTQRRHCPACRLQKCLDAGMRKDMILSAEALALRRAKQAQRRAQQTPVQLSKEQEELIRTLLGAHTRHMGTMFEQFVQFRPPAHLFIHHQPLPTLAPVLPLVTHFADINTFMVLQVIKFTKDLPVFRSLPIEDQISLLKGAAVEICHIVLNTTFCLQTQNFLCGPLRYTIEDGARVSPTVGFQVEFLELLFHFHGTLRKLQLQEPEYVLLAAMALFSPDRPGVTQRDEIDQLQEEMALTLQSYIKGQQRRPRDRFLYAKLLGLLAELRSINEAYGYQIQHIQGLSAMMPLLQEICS
Chain of Retinoic acid receptor RXR-alpha (Homo sapiens) (P19793 whole entry, looked up): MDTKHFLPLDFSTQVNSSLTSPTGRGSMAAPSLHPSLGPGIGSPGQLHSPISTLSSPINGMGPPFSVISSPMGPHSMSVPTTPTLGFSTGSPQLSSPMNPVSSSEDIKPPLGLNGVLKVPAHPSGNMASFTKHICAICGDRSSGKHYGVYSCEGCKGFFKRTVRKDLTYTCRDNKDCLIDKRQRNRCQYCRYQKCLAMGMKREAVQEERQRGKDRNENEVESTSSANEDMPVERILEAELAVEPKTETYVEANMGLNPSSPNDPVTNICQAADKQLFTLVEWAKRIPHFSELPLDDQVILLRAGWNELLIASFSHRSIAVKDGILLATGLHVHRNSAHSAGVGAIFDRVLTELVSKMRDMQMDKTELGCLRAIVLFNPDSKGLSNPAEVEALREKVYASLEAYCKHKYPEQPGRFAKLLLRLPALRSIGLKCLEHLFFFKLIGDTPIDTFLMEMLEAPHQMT

SMILES: COc1cccc2c1C(=O)c1c(O)c3c(c(O)c1C2=O)C[C@@](O)(C(=O)CO)C[C@@H]3O[C@H]1C[C@H](N)[C@H](O)[C@H](C)O1
- Potency [1]: inactive
- Potency [2]: 3.85 µM (active)
- Potency [3]: inactive
- Potency [4]: 2.17 µM (active) and 6.68 µM (active)
- Potency [5]: 15.5 µM (active)
- Potency [6]: 6.85 µM (active) and 6.68 µM (active)
- Potency [7]: 2.17 µM (active) and 5.96 µM (active)
- Potency [8]: 137 nM (active) and 1.06 µM (active)
- Potency [9]: inactive
- Potency [10]: 216 nM (active) and 596 nM (active)

SMILES: CN(C)CCN(Cc1cccs1)c1ccccn1
- Potency [11]: inactive
- Potency [1]: inactive
- Potency [2]: inactive
- Potency [3]: inactive
- Potency [12]: inactive
- Potency [13]: inactive
- Potency [4]: inactive
- Potency [5]: inactive
- Potency [6]: inactive
- Potency [7]: inactive
- Potency [14]: inactive

SMILES: O=C1c2cccc(O)c2C(=O)c2c(O)cccc21
- Potency [15]: inactive
- Potency [2]: inactive
- Potency [3]: inactive
- Potency [5]: inactive
- Potency [6]: inactive
- Potency [7]: inactive
- Potency [8]: inactive
- Potency [16]: inactive
- Potency [14]: inactive
- Potency [9]: 39 µM (active) and inactive
- Potency [10]: inactive

SMILES: O=C(Nc1ccc(Cl)cc1)Nc1ccc(Cl)c(Cl)c1
- Potency [2]: inactive
- Potency [3]: 3.06 µM (active) and 3.35 µM (active)
- Potency [4]: 12.1 µM (active) and 6.86 µM (active) and 18.8 µM (active)
- Potency [5]: 5.62 µM (active) and 10 µM (active) and 9.77 µM (active)
- Potency [6]: 17.2 µM (active)
- Potency [7]: 15.4 µM (active)
- Potency [8]: inactive
- Potency [9]: 12.1 µM (active) and inactive
- Potency [10]: inactive

SMILES: CN(C)CCC=C1c2ccccc2CCc2ccccc21
- Potency [15]: 12.3 µM (active) and 15.5 µM (active) and 13.4 µM (active)
- Potency [1]: inactive
- Potency [12]: inactive
- Potency [13]: inactive
- Potency [4]: 68.6 µM (active) and 48.6 µM (active) and inactive
- Potency [5]: inactive
- Potency [8]: 48.6 µM (active)
- Potency [14]: 48.6 µM (active) and inactive

SMILES: c1ccc2sc(SSN3CCOCC3)nc2c1
- Potency [15]: inactive
- Potency [1]: 61 µM (active)
- Potency [3]: inactive
- Potency [4]: inactive
- Potency [5]: 22.4 µM (active) and 15.9 µM (active)
- Potency [6]: inactive
- Potency [14]: inactive
- Potency [9]: inactive
- Potency [10]: inactive

SMILES: Cc1c(OCC(F)(F)F)ccnc1CS(=O)c1nc2ccccc2[nH]1 (stereo not given)
- Potency [15]: inactive
- Potency [2]: inactive
- Potency [3]: 34.4 µM (active) and 26.6 µM (active)
- Potency [12]: inactive
- Potency [17]: inactive
- outcome [18]: inactive
- Potency [19]: inactive
- Potency [13]: inactive
- outcome [20]: inactive
- Potency [4]: inactive
- Potency [5]: 35.6 µM (active) and inactive
- Potency [6]: inactive
- Potency [7]: inactive
- Potency [8]: inactive
- Potency [16]: 30.6 µM (active) and 11.9 µM (active)
- Potency [14]: inactive
- Potency [9]: inactive
